# Laboratory results taken from PubChem BioAssay (NCATS).
# Inconclusive results are not listed. Entries that show only a call come without a potency. Calls of active or inactive are those of the source. Calls follow the shape of the dose curve; as a rule, active = well fitted inhibition curve with a large enough effect; inconclusive = small, poorly fitted or top-dose-only effect; inactive = flat fitted curve, though single readings scatter.
# Tested on: ECU
# Experiment: qHTS profiling for inhibitors of Plasmodium falciparum proliferation (AID 504749); also: nearly all actives have a fitted effect of over 60% in size
# Conditions: P. falciparum in erythrocytes, SYBR Green DNA, 72 h; series mostly up to 28.7 µM
# Method in brief: (§1)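 P. falciparum-infected erythrocytes (0.3% parasitemia, 2.5% hematocrit) incubated with compound 72 h at 37 C, 5% CO2. Parasite DNA detected by SYBR Green after lysis, overnight at room temperature; normalised to 0.29 uM artemisinin and DMSO.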
# Potency is read from the fitted curve at half-maximal effect.
row,SMILES,Potency
1,O=[N+]([O-])c1ccccc1,inactive
2,O=C1CC[C@@]2(O)C3Cc4ccc(O)c5c4C2(CCN3CC2CC2)[C@H]1O5 (stereo partly drawn),inactive
3,O=C/C=C/c1ccccc1,inactive
4,CC1CCC(C(C)C)C(OC(=O)c2ccccc2N)C1 (stereo not drawn),inactive
5,CCOP(=O)(OCC)O/C(=C/Cl)c1ccc(Cl)cc1Cl,inactive
6,c1csc(C2(N3CCCCC3)CCCCC2)c1,inactive
7,CCN(CC)C(=O)/C(Cl)=C(\C)OP(=O)(OC)OC,inactive
8,[Cl-].[Cl-].[Hg+2],6.31 µM (active)
9,CCC1(CC)C(=O)NC(=O)N(C)C1=O,inactive
10,c1cc2c(c(NC3=NCCN3)c1)CCCC2,inactive
11,CCC(=O)O[C@@](Cc1ccccc1)(c1ccccc1)[C@@H](C)CN(C)C,inactive
12,N#CC(C#N)=Cc1cc(O)c(O)c(O)c1,inactive
13,C=CCC1(C(C)CCC)C(=O)N=C(S)NC1=O (stereo not drawn),inactive
14,Oc1cccc[c]1[Hg][Cl],3.55 µM (active)
15,ClC1C(Cl)C(Cl)C(Cl)C(Cl)C1Cl (stereo not drawn),inactive
16,CCCCCCCCCC(=O)O[C@H]1CC[C@H]2[C@@H]3CCC4=CC(=O)CC[C@]4(C)[C@H]3CC[C@]12C,inactive

row,SMILES,Potency
1,CCC1(c2ccccc2)C(=O)NC(=O)N(C(=O)c2ccccc2)C1=O (stereo not drawn),inactive
2,COc1ccc2c(c1OC)C(=O)OC2C1c2cc3c(cc2CCN1C)OCO3 (stereo not drawn),inactive
3,C=CCN=C=S,inactive
4,CCOc1ccc2c3c1O[C@H]1[C@@H](O)C=C[C@H]4[C@@H](C2)N(C)CC[C@@]341,inactive
5,Cc1sc2ccccc2c1CC1=NCCN1,inactive
6,O=C1CN=C(c2ccccc2)c2cc(Cl)ccc2N1CC1CC1,inactive
7,CC(C)Nc1ccc(Nc2ccccc2)cc1,11.2 µM (active)
8,CNC(=O)Oc1ccccc1C(=O)Nc1ccccc1,11.2 µM (active)
9,CC12NC(Cc3ccccc31)c1ccccc12 (stereo not drawn),inactive
10,c1ccc2cc(CC3=NCCN3)ccc2c1,inactive
11,C[C@@H](Cc1ccccc1)NCCC(c1ccccc1)c1ccccc1,3.55 µM (active)
12,CCCN1CCCC2Cc3[nH]ncc3CC21 (stereo not drawn),inactive
13,Oc1cc(Cl)c(Cl)cc1Cl,inactive
14,CN1CCCC(=C(c2cccs2)c2cccs2)C1,inactive
15,CN1[C@@H]2CC[C@H]1CC(OC1c3ccccc3CCc3ccccc31)C2 (stereo partly drawn),3.55 µM (active)

# Tested on: FAB9
# Experiment: as above
# Conditions: P. falciparum in erythrocytes, SYBR Green DNA, 72 h; series mostly up to 28.7 µM
# Method in brief: as §1
row,SMILES,Potency
1,O=[N+]([O-])c1ccccc1,inactive
2,O=C1CC[C@@]2(O)C3Cc4ccc(O)c5c4C2(CCN3CC2CC2)[C@H]1O5 (stereo partly drawn),inactive
3,O=C/C=C/c1ccccc1,inactive
4,CCNC(C)Cc1cccc(C(F)(F)F)c1 (stereo not drawn),inactive
5,CC1CCC(C(C)C)C(OC(=O)c2ccccc2N)C1 (stereo not drawn),inactive
6,CCOP(=O)(OCC)O/C(=C/Cl)c1ccc(Cl)cc1Cl,inactive
7,c1csc(C2(N3CCCCC3)CCCCC2)c1,inactive
8,CCN(CC)C(=O)/C(Cl)=C(\C)OP(=O)(OC)OC,inactive
9,[Cl-].[Cl-].[Hg+2],7.08 µM (active)
10,CCC1(CC)C(=O)NC(=O)N(C)C1=O,inactive
11,c1cc2c(c(NC3=NCCN3)c1)CCCC2,inactive
12,CCC1C(C)=NN=C(c2ccc(OC)c(OC)c2)c2cc(OC)c(OC)cc21 (stereo not drawn),inactive
13,CCC(=O)O[C@@](Cc1ccccc1)(c1ccccc1)[C@@H](C)CN(C)C,inactive
14,C=CCC1(C(C)CCC)C(=O)N=C(S)NC1=O (stereo not drawn),inactive
15,F/C(COc1ccc2c(c1)[nH]c1ccccc12)=C1/CN2CCC1CC2,inactive
16,Oc1cccc[c]1[Hg][Cl],10 µM (active)
17,C[C@H]1CCC[C@H](O)CCCCCc2cc(O)cc(O)c2C(=O)O1,inactive
18,ClC1C(Cl)C(Cl)C(Cl)C(Cl)C1Cl (stereo not drawn),inactive
19,CCC1(c2ccccc2)C(=O)NC(=O)N(C)C1=O (stereo not drawn),inactive

row,SMILES,Potency
1,CCCCCCCCCC(=O)O[C@H]1CC[C@H]2[C@@H]3CCC4=CC(=O)CC[C@]4(C)[C@H]3CC[C@]12C,inactive
2,CCC1(c2ccccc2)C(=O)NC(=O)N(C(=O)c2ccccc2)C1=O (stereo not drawn),inactive
3,COc1ccc2c(c1OC)C(=O)OC2C1c2cc3c(cc2CCN1C)OCO3 (stereo not drawn),inactive
4,C=CCN=C=S,inactive
5,OC(c1ccccc1)(c1ccccc1)C1CN2CCC1CC2 (stereo not drawn),inactive
6,CCOc1ccc2c3c1O[C@H]1[C@@H](O)C=C[C@H]4[C@@H](C2)N(C)CC[C@@]341,inactive
7,Cc1sc2ccccc2c1CC1=NCCN1,inactive
8,O=C1CN=C(c2ccccc2)c2cc(Cl)ccc2N1CC1CC1,inactive
9,CC(C)Nc1ccc(Nc2ccccc2)cc1,10 µM (active)
10,CNC(=O)Oc1ccccc1C(=O)Nc1ccccc1,inactive
11,O=c1c2ccccc2[se]n1-c1ccccc1,inactive
12,CC12NC(Cc3ccccc31)c1ccccc12 (stereo not drawn),inactive
13,c1ccc2cc(CC3=NCCN3)ccc2c1,inactive
14,C[C@@H](Cc1ccccc1)NCCC(c1ccccc1)c1ccccc1,inactive
15,CCCN1CCCC2Cc3[nH]ncc3CC21 (stereo not drawn),inactive
16,Oc1cc(Cl)c(Cl)cc1Cl,inactive
17,CN1CCCC(=C(c2cccs2)c2cccs2)C1,inactive
18,CN1[C@@H]2CC[C@H]1CC(OC1c3ccccc3CCc3ccccc31)C2 (stereo partly drawn),inactive
